Measured values as given in PubChem BioAssay (NCI).
About 83,000 compounds went through this panel and 20% of them were active in at least one assay; those are over-represented in the sample as a whole.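 96-well plates, one dose, 48 hours. Percent growth reported; active if below 10.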 Unmarked numbers belong to inactive results. Activity calls are given as the source filed them.

What was measured:
Test in all cases: NCI-60 one-dose screen, 48 h (100 = growth as untreated, 0 = no growth, -100 = all killed)
[1] = system: NCI-H460 lung; details: 10 µM unless noted
[2] = system: 786-0 renal; details: 10 µM unless noted
[3] = system: DU-145 prostate; details: 10 µM unless noted
[4] = system: SF-268 CNS; details: 10 µM unless noted
[5] = system: SF-539 CNS; details: 10 µM unless noted
[6] = system: M14 melanoma; details: 10 µM unless noted
[7] = system: HCT-15 colon; details: 10 µM
[8] = system: SNB-75 CNS; details: 10 µM unless noted
[9] = system: PC-3 prostate; details: 10 µM unless noted
[10] = system: UACC-62 melanoma; details: 10 µM unless noted
[11] = system: SK-MEL-28 melanoma; details: 10 µM unless noted
[12] = system: SN12C renal; details: 10 µM unless noted
[13] = system: TK-10 renal; details: 10 µM unless noted
[14] = system: HL-60(TB) leukemia; details: 10 µM unless noted
[15] = system: OVCAR-8 ovarian; details: 10 µM unless noted
[16] = system: NCI/ADR-RES ovarian; details: 10 µM unless noted
[17] = system: SW-620 colon; details: 10 µM unless noted
[18] = system: MCF7 breast; details: 10 µM unless noted
[19] = system: HCT-116 colon; details: 10 µM unless noted
[20] = system: KM12 colon; details: 10 µM unless noted

Row | SMILES | growth [1] | growth [2] | growth [3] | growth [4] | growth [5] | growth [6] | growth [7] | growth [8] | growth [9] | growth [10] | growth [11] | growth [12] | growth [13] | growth [14] | growth [15] | growth [16] | growth [17] | growth [18] | growth [19] | growth [20]
1 | COc1c(O)c2c3c(c1OC)-c1ccccc1CC3N(C)CC2 (centres undefined) | 110% | 100% | 116% | 101% | 107% | 93.3% | 105% | 82.4% | 100% | 94.9% | 117% | 99.9% | 102% | 112% | 110% | 99.7% | 117% | 100% | 95.7% | 100%
2 | Oc1ccccc1OB(Oc1ccccc1O)N(CCCl)CCCl | 68.3% | 92.3% | 86.9% | 63.5% | 63.2% | 85.2% | 75.7% | 92.8% | 82.8% | 94.7% | 110% | 78.4% | 98.9% | 0.713% (active) | 77.2% | 85% | 82.9% | 88.2% | 86.8% | 69.4%
3 | C[CH2][Pb]([CH2]C)([CH2]C)[O]C(=O)c1ccc(N)cc1 | 69.5% | 80.2% | 68% | 72.9% | 87.4% | 60% | 66.1% | 47.2% | 57.5% | 73.4% | 58.8% | 77.2% |  | 56.1% | 82.1% | 59.7% | 28.7% | 56.1% | 57.7% | 59.4%
